PubChem BioAssay (NCI)
Several values for one entry are separate records, joined by “and”; a condition that tells them apart may be missing. Equal entries are not always repeated. Compounds without any hit were thinned out: in the full panel of roughly 83,000, 20% have a hit.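 A percent growth of 40 corresponds to 60% growth inhibition; 0 means no net growth; -100 means all cells died. Active threshold: below 10.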 Unmarked numbers belong to inactive results. Activity calls are given as the source filed them.

Tested on: HL-60(TB) leukemia
Test: NCI-60 one-dose screen, 48 h (100 = growth as untreated, 0 = no growth, -100 = all killed)

Which growth (10 µM) does the source give for COc1ccc(C(=O)/C=C/c2ccc(OCc3cccc(C(F)(F)F)c3)c(OC)c2)cc1OC here?
The growth was 36.4%.

And the growth (100 µM)?
Its growth is -17.8% (active).

For Cc1cc2c(F)c(Oc3ncnc(Nc4ccc(N5C[C@@H](C)N[C@@H](C)C5)cc4)c3C#N)cc(F)c2[nH]1, which growth (10 µM unless noted) is on record?
The growth was -54.6% (active).

For Cc1ccc(/C=N/Nc2nc(Nc3ccccc3)nc(-n3nc(C)cc3C)n2)cc1, which growth (10 µM unless noted) is on record?
Its growth is 53.3%.

COc1ccc(Cl)cc1C(=O)NCCc1ccc(S(=O)(=O)NC(=O)NC2CCCCC2)cc1 was tested. Which growth (10 µM) did it give?
Its growth is 121% and 103%.

And the growth (100 µM)?
The growth was 94.2%.

CC(=O)/C=C/c1ccc(OCc2ccc(C(C)(C)C)cc2)cc1 was tested. Which growth (10 µM) did it give?
Its growth is 59.5%.

What about the growth (100 µM) of the same molecule?
The growth was -32.4% (active).

How did the growth (0.25 µM) turn out when CCCCCCCCCCCCCCCc1ccc(Cl)c(O)c1Cl (tested in a mixture with another compound) was run?
Its growth is 18.3%.

And the growth (10 µM)?
Its growth is 118%.

How did the growth (10 µM) turn out when CC(=O)/C=C/c1ccc(OCc2ccc(Cl)cc2)cc1 was run?
The growth was 83.9%.

What about the growth (100 µM) of the same molecule?
The growth was 14%.

C#COc1cccc(Nc2ncnc3ncc(NC(=O)CCl)cc23)c1 was tested. Which growth (10 µM unless noted) did it give?
The growth was -1.51% [6.25 µM] (active).

For CCN(Cc1ccccc1)c1ccc(/C=C2\COc3ccccc3C2=O)cc1, which growth (10 µM) is on record?
Its growth is 78.3%.

What about the growth (100 µM) of the same molecule?
The growth was 8.32% (active).

With CC12CCC(C(=O)CC1=O)C2(C)C (stereo not drawn) as the molecule, how does the growth (10 µM unless noted) read?
The growth was 71.5% and 93.6%.

Which growth (2.5 µM) does the source give for COc1cc(NS(C)(=O)=O)ccc1Nc1c2ccccc2nc2ccccc12 here?
Its growth is -0.933% (active).

And the growth (10 µM)?
Its growth is -43.9% (active) and -9.61% (active) and -4.58% (active).
